# Laboratory results published in PMC4336329 (PLoS ONE, 2015).
# In all, about 310,000 compounds went through this assay and about 14,000 (4.5%) showed an effect of 50% or more. Effects have a minus sign here. The full list was thinned out, with strong results kept by preference.
# Target: human ether-à-go-go-related gene (hERG) potassium channel (human, UniProt Q12809)
# Assay: primary screen, population patch clamp on CHO cells stably expressing hERG; higher = less effect of the substance
# 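Note: peak tail current of the secondary pulse compared with the same well before compound.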
# Sequence of human ether-à-go-go-related gene (hERG) potassium channel (Q12809 whole entry, looked up): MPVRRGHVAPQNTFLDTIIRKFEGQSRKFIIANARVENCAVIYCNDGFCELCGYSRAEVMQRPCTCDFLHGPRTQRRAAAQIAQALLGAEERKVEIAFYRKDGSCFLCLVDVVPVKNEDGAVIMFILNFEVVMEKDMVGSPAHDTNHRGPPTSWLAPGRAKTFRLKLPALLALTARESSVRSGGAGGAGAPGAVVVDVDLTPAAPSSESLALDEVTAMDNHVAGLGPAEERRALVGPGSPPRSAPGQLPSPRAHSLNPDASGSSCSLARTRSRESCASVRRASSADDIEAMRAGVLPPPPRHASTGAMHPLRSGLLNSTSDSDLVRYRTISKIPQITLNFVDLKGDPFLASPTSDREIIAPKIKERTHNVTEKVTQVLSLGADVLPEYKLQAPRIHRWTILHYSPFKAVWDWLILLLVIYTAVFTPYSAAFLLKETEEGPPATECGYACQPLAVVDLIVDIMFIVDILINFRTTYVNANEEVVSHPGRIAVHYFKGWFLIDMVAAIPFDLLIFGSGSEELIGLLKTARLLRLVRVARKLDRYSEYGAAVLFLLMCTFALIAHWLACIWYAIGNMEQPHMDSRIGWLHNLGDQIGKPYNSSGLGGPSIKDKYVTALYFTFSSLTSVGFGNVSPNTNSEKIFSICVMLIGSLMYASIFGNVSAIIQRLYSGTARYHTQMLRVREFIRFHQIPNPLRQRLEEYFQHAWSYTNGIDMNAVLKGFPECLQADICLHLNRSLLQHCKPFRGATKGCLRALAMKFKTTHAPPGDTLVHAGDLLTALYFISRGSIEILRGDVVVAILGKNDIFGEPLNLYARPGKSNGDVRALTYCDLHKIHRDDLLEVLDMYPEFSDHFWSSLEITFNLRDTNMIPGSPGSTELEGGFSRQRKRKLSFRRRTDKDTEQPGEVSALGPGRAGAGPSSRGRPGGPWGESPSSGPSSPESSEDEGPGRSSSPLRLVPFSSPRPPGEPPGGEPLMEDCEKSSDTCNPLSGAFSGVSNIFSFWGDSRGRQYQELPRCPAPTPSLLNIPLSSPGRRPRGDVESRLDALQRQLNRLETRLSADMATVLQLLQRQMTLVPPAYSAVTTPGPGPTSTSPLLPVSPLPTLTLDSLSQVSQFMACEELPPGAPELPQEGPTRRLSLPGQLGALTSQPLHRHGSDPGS
row,SMILES,"hERG current change (%, negative = inhibition) at 10uM [%]"
1,O=C1NC(c2ccccc2)CCC1(Cl)Cl (stereo not shown),6.57
2,COc1ccccc1OCc1cc(C(=O)N2CCN(C)C(c3ccccc3)C2)no1 (stereo not shown),-61.1
3,Clc1ccc(OCCCNCc2ccccc2)c2ccccc12.O=C(O)C(=O)O,-1.92
4,Cc1nn(C)cc1C(=O)/C=C/c1ccc([N+](=O)[O-])cc1,-12.4
5,COC(=O)c1cc(S(=O)(=O)NCCc2ccc(Cl)cc2)c[nH]1,-3.4
6,CCCN1CCN(C(=O)Cn2c(=O)oc3cc(S(=O)(=O)NCc4ccccc4)ccc32)CC1,-6.53
7,CCNC(=S)N1CCN(C(c2ccccc2)c2ccccc2)CC1,2.6
8,O=C(COc1ccccc1)N1CCN(C(=O)c2cccs2)CC1,-13.4
9,COC(=O)CCCC(=O)N1CCC(CCC(=O)NC2CC2)CC1,16.6
10,CN(C)CCNC(=O)/C(=C/c1ccc(-c2ccc(Cl)cc2Cl)o1)NC(=O)c1ccccc1,-55.1
11,CCOC(=O)N1CCN(Cc2nc(N)nc(Nc3ccccc3C)n2)CC1,-14.9
12,Cn1c(=O)n(C)c2cc(S(=O)(=O)Nc3ccc(F)cc3)ccc21,20.9
13,COc1ccc(CCn2c(C)nc3c(c(=O)c4ccccc4n3C)c2=O)cc1,-61.4
14,O=C(Nc1ccccc1C(=O)NCCCn1ccnc1)c1ccc(Cl)cc1Cl,-47.1
15,CCN1CCCC1CNC(=O)c1ccccc1Cl (stereo not shown),-10.6
16,Cl.O=C(CN1CCN(c2ccc(F)cc2)CC1)N1CCC(Cc2ccccc2)CC1,-30.3
17,Cc1cc(C)c2c(CN3CCN(Cc4ccc5c(c4)OCO5)CC3)cc(=O)oc2c1C,-45.8
18,Cc1cc[n+](CC(=O)c2ccc(NC(=O)c3ccccc3)cc2)c2ccccc12.[Br-],7.1
19,Clc1ccc2c(c1)C1=C(C(c3ccncc3)O2)C(c2ccc(Br)cc2)n2ncnc2N1 (stereo not shown),4.44
20,COc1ccc(C)cc1S(=O)(=O)N(CC(=O)N1CCCC1)c1ccccc1,-37.9
21,Cc1cc[n+](CC(=O)c2cccc([N+](=O)[O-])c2)c2ccccc12.[Br-],-58.8
22,COc1ccc(-n2cc(CN[C@H]3CCCCNC3=O)c(-c3cccc(F)c3)n2)cc1,-64.1

row,SMILES,"hERG current change (%, negative = inhibition) at 10uM [%]"
1,CCN(CC)CCCn1c2c(c(SCC(=O)Nc3cc(OC)cc(OC)c3)nc1=O)CCC2,-64.4
2,Cc1ccc(Cn2c(=N)n(CC(O)COc3ccccc3)c3ccccc32)cc1.Cl (stereo not shown),-68.9
3,CCOC(=O)c1ccc(NC(=O)COc2ccccc2OC)cc1,2.1
4,Cc1ccc(NC(=O)c2sc3nc(C)nc(N4CCN(c5ccccn5)CC4)c3c2C)c(C)c1,-40.1
5,CCOc1ccc(C(=O)NC(=S)Nc2ccccc2N2CCC(C)CC2)cc1[N+](=O)[O-],5.75
6,CCOC(=O)c1cn2nc(Oc3ccc(OC)cc3)ccc2n1,4.29
7,COc1cccc(/C=C2\SC(=S)N(CC(=O)N(C)C3CCS(=O)(=O)C3)C2=O)c1 (stereo not shown),1.18
8,Cc1cccc(Cn2c(Cc3ccccc3)nc3ccccc32)c1,-24.6
9,Cc1ccccc1CSCc1ccc(C(=O)NCCCN2CCOCC2)o1,-47.6
10,Cc1cn2c(=O)c(C(=O)N3CCN(c4ccccc4Cl)CC3)cnc2s1,-62.8
11,Cc1cc(C)n2c(=S)[nH]nc2n1,19.6
12,CCn1c(=O)cc(SCC(=O)N2CCCCC2)c2ccccc21,-7.44
13,Cn1cc(C(=O)c2ccc(Cl)cc2Cl)cc1C(=O)N/N=C(\N)COc1cccc(C(F)(F)F)c1,-4.61
14,S=C(NCCCN1CCOCC1)NC1CCCC1,8.32
15,CCCCNC(=O)Cn1cnc2ccc(S(=O)(=O)N3CCC(C)CC3)cc2c1=O,2.68
16,CCOC(=O)C(C)/C(C)=N\Nc1ccc([N+](=O)[O-])cc1[N+](=O)[O-] (stereo not shown),-53.2
17,CC(=O)N1CC(C)Sc2ccc(S(=O)(=O)NCc3ccc(F)cc3)cc21 (stereo not shown),-49.6
18,Cc1cccc(CN2CCCC(C(=O)Nc3ccccc3Oc3cccnc3)C2)c1 (stereo not shown),-43.9
19,O=C(NCc1ccccc1)C(=O)NCC1OCCN1C(=O)c1cccs1 (stereo not shown),-65.3
20,CCO[C@H]1OC(C(=O)Nc2ccccc2)=C[C@@H](C2CC2)[C@@H]1CCCO,1.16
21,Cl.O=C(c1cccc(S(=O)(=O)N2CCCC2)c1)N1CCN(Cc2ccccc2)CC1,-14.2
22,CC1CCCN(Cc2nc3c(c(=O)n(C)c(=O)n3C)n2CC(=O)c2ccccc2)C1 (stereo not shown),-8.71

row,SMILES,"hERG current change (%, negative = inhibition) at 10uM [%]"
1,O=C(CNS(=O)(=O)c1ccc(F)cc1)N1CCCC1,12
2,OCCNc1nc(C2CC2)nc2c1nnn2Cc1ccccc1Cl,-0.392
3,Cc1ccccc1OCC(=O)NNC=O,22.9
4,Cc1nonc1OCCNCCNc1ccc([N+](=O)[O-])cc1Cl,-49.7
5,NC(=O)CCCn1c(C(=O)c2ccc(Cl)cc2)c2ccc([N+](=O)[O-])cc2[n+]1[O-],-74.1
6,CCN1CCCC1CNC1=NCCCCC1 (stereo not shown),7.64
7,Cc1ccc(S(=O)(=O)N(CCC#N)CCN2CCCC2)cc1,-21.9
8,CCCCCNc1nc(NCCCO)c(C#N)c2c1CN(C)CC2,-75.2
9,Cc1noc(C)c1COc1ccc(C(=O)OCC(=O)N2CC3(C)CC2CC(C)(C)C3)cc1 (stereo not shown),-6.44
10,Cc1ccc(S(=O)(=O)N(C)C)cc1NC(=O)C(C)N(C)Cc1sccc1C (stereo not shown),-16.1
11,CCN(c1ccccc1)S(=O)(=O)c1ccc(OC)c(NC(=O)Cn2cnc3c2c(=O)n(C)c(=O)n3C)c1,-66
12,Cc1ccccc1OCC(O)CN1CCN(c2ccc(Cl)cc2)CC1 (stereo not shown),-66.3
13,CSc1ccc(Cl)c(C(=O)OCC(=O)NCC(C)C)c1,-21
14,COc1ccc(-c2cc(C3CCN(Cc4cccc(C(F)(F)F)c4)CC3)[nH]n2)cc1,-55.2
15,O=C(NC1CCCC1)c1cc(-c2ccc(Cl)cc2Cl)on1,7.16
16,OC(COC(c1ccc(Cl)cc1)c1ccc(Cl)cc1)CN1CCCC1 (stereo not shown),-77.4
17,O=c1ccc(-c2ccc(S(=O)(=O)NCC3CCN(Cc4ccccc4F)CC3)s2)n[nH]1,-32.6
18,O=C(Nc1ccccn1)C1CCCN(c2ncnc3c2nc2n3CCCCC2)C1 (stereo not shown),-34.8
19,CC1CCN(S(=O)(=O)c2ccc(NC(=O)CSc3ncccc3C(=O)O)cc2)CC1,7.31
20,COc1ccc(-c2n[nH]c(=S)n2-c2ccc(C)cc2)cc1,8.3
21,Cc1ccc(NC2CC(=O)N(c3ccc(C)cc3)C2=O)cc1 (stereo not shown),-0.727
22,CCC(C)(C)NC(=O)C(c1ccc(OC)cc1)N(C(=O)CCC(=O)Nc1cc(C)on1)C(C)(C)C (stereo not shown),-27.1

row,SMILES,"hERG current change (%, negative = inhibition) at 10uM [%]"
1,COc1ccc2c(c1)CCc1c(C(=O)Nc3c(C)n(C)n(-c4ccccc4)c3=O)noc1-2,4.63
2,Cc1ccc(S(=O)(=O)NCC(=O)N(CC2CCCO2)C(C(=O)NC2CCCCC2)C(C)C)cc1 (stereo not shown),-52.7
3,CN(C)C(=O)NC(O)C(Cl)Cl (stereo not shown),-2
4,O=C(Nc1cccc(Cl)c1)OC1CN2CCC1CC2 (stereo not shown),29.5
5,COc1cccc(NC(=O)CCCCCN2C(=O)[C@@H]3Cc4ccccc4CN3C2=O)c1,-37.7
6,O=C(CN(c1ccccc1)S(=O)(=O)c1ccccc1[N+](=O)[O-])Nc1cccnc1,-21.1
7,CN(C)c1ccc(-n2cccc2/C=C/[N+](=O)[O-])cc1,20.2
8,O=c1[nH]c(=O)n(C2CCCCCC2)c(O)c1C=NC1CCN(Cc2ccccc2)CC1,-53.2
9,O=C(CCc1ccccc1)Nc1ccccc1C(=O)NCc1ccco1,0.64
10,CC(C)OCC(O)CN1CCN(CCN2C(=O)c3cccc4cccc(c34)C2=O)CC1.Cl (stereo not shown),-51.7
11,COc1ccc(N(C(C)C(=O)N/N=C/c2cccnc2)S(C)(=O)=O)cc1 (stereo not shown),-3.44
12,COc1cc([N+](=O)[O-])ccc1NC(=O)NCc1ccco1,10.9
13,CNC(=O)c1c2c(nc3ccc(Br)cc13)CCCC2,1.9
14,COc1ccc(NC(=O)[C@H](Cc2c[nH]c3ccccc23)NC(=O)[C@@H]2Cc3ccccc3CN2)cc1,-36.8
15,CN(C)CCCN=Cc1c(O)n(CCc2ccc(F)cc2)c(=O)[nH]c1=O,15.2
16,O=C(N/N=C\c1ccc(O)c([N+](=O)[O-])c1)C1COc2ccccc2O1 (stereo not shown),-4.56
17,c1ccc(N2CCN(c3ncnc4c3oc3ccccc34)CC2)cc1,2.36
18,COc1cc(C2(O)CCCCC2C)cc(OC)c1OC (stereo not shown),15.9
19,COc1ccc(CC(=O)Nc2nc3n(n2)C(c2ccccc2)CC(=O)N3)cc1OC (stereo not shown),5.18
